The record followed here is PubChem BioAssay AID652094 (National Center for Advancing Translational Sciences (NCATS), 2013).

Molecules are shown by their SMILES. Calls of active or inactive are those of the source.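 The calls were made as follows: active = lower glucosylceramide lipid buildup in Gaucher patient macrophages after compound treatment; inactive = the rest.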

The assay in a line: Extended Characterization of Activators of N370S glucocerebrosidase as a Potential Chaperone Treatment of Gaucher Disease: Quantification of GlcCer accumulation in Gaucher macrophages. The conditions noted are these: Gaucher patient macrophages, GlcCer-BODIPY accumulation fluorescence. From the text: Glucocerebrosidase (GCase) catalyzes the hydrolysis of beta-glucocerebroside (GC) to glucose and ceramide in lysosomes. Mutations in the glucocerebrosidase gene result in Gaucher disease, an autosomal recessive lysosomal storage disorder. Many of the mutations encountered in patients with Gaucher disease are missense alterations that may cause misfolding, decreased stability and/or mistrafficking of this lysosomal protein. […] These inhibitors include iminosugar analogs and other inhibitors that were discovered as part of previous work. However, the enhancement of enzyme activity by the chaperone action of an enzyme inhibitor must be balanced against the direct inhibition of the enzyme. […] In this extended characterization of our probe, we have further characterized the activity of probes in relevant models of Gaucher disease. This assay attempts to quantitate GC concentration in patient-derived macrophages following compound incubation. NIH Chemical Genomics Center [NCGC] NIH Molecular Libraries Probe Production Centers Network [MLPCN] […]
In order to quantify macrophage GlcCer accumulation, erythrocyte ghosts were labeled with N-[11- (dipyrrometheneboron difluoride) undecanoyl]-D-Glucosyl-beta1-1'-D-erythro-sphingosine (C11 TopFluor Glucosyl Ceramide) (Avanti Polar Lipid) for 30 min at 37 degrees C and fluorescence measured at 495/503 nm on a Victor 1420 multi-label counter (PerkinElmer).
Take `C#Cc1ccc(NC(=O)c2cnn3c(C)cc(C)nc23)cc1`: the outcome was “active; decreased”.
